Several values for one entry are separate records, joined by “and”; a condition that tells them apart may be missing. Identical values can stand only once. Among all 230,000 compounds or so, about 1,500 (0.65%) were called active.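 Rule for the calls: active = pattern-corrected inhibition of lipid staining of at least 50% with the nuclear-stain viability signal not falling by more than 50%; inactive = the rest, inconclusive results apart.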 This excerpt belongs to a sample that is enriched for actives. The source holds several records for some structures; these can differ, active in one and inactive in another.
assay: inhibitors of triacylglycerol accumulation, primary screen, cell-based, uHTS, fluorescence, H9c2 (AID 651582); settings: H9c2 cells, Nile Red lipid (TAG) fluorescence, at 12.5 µM, cells loaded with 200 µM oleic acid; DAPI nuclei signal change (viability), lower = more cytotoxic: measured here: DAPI nuclei count viability; inhibition: stronger effect = higher value;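 for inhibition: 0% = DMSO wells and 100% = triacsin C control wells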

| Structure (SMILES) | DAPI nuclei signal change (viability), lower = more cytotoxic | inhibition |
| --- | --- | --- |
| COC(C[C@H](O)CC(=O)[C@@H](C)OCc1ccccc1)OC | 5.4% | -8.13% (inactive) |
| Cc1ccn(CC(=O)NC2CCCN(Cc3ccccc3F)C2)n1 (centres undefined) | 1.69% | -15.9% (inactive) |
| COc1ccc(-c2cc(-c3ccc(N)cc3)nc(N)c2C#N)cc1OC | 172% | 21.5% (inactive) |
| O=[N+]([O-])c1ccc(C=NN=Cc2ccc([N+](=O)[O-])cc2)cc1 | -4.6% | 6.59% (inactive) |
| CCS(=O)(=O)c1cc([N+](=O)[O-])c(Sc2ccccc2N)s1 | -4.87% | 14.6% (inactive) |
| COc1cc(OC)c2ccc(=O)oc2c1C(CCN1CCN(c2ccccc2)CC1)c1ccc2c(c1)OCO2 (centres undefined) | 10.1% | 25.2% (inactive) |
| c1ccc2cc3c(NCCN4CCOCC4)ccnc3cc2c1 | 65.1% | 70.1% (active) |
| COC(=O)Nc1nc2ccc(Sc3ccccc3)cc2[nH]1 | -43.5% | 58.7% (active) |
| COc1ccc(OC)c(NC(=O)C2CCCN2S(=O)(=O)c2ccc3c(c2)CC(C)N3C(C)=O)c1 (centres undefined) | -10.6% | -4.08% (inactive) |
| CN(Cc1c(F)cccc1Cl)C(=O)COC(=O)Cn1cnc2ccccc2c1=O | 0.959% | -10.1% (inactive) |
| O=C1OCC2=C1C(c1ccc(Cl)cc1)c1cc3c(cc1O2)OCO3 (centres undefined) | 6.8% | 11% (inactive) |
| CC1(C(=O)NCc2ccc(F)c(F)c2)Cc2c(-c3ccc4c(c3)OCO4)ccnc2O1 (centres undefined) | -30.3% | 36.2% (inactive) |
| CN(C)C(=O)c1cccc(-c2cnc3c(NC=O)cc(-c4ccc(F)cc4)cn23)c1 | -3.97% | 30.4% (inactive) |
| O=CNc1cc(-c2ccc(C(=O)N3CCOCC3)cc2)cn2c(-c3ccc(F)cc3)cnc12 | -10.1% | 16.1% (inactive) |
| CCOC(=O)N1CCN(C(=O)c2ccccc2N(Cc2ccccc2)S(=O)(=O)c2ccc(OC)cc2)CC1 | -41% | 53.3% (active) |
| CCN(CC)S(=O)(=O)c1ccc(N2CCOCC2)c(NC(=O)c2ccc(=O)n(C)n2)c1 | -1.89% | 5.11% (inactive) |
| COc1ccc(-c2c(C#N)cnc(C)c2C)c(O)c1OC | -5.41% | 12.5% (inactive) |
| COC(=O)c1ccc(NCc2cc(O)ccc2O)cc1 | -40.6% | 54.7% (active) |
| CCOC(=O)C1(C)CCCN(C(=O)c2cccc(Cl)c2)C1 (centres undefined) | 4.05% | -18.8% (inactive) |
| Cc1ccc(OCC(=O)Nc2ccc(-c3nc4ncccc4o3)cc2)cc1 | 18.7% | 14% (inactive) |
| CNC(=O)NC(=O)C(C)N1CCN(C/C=C/c2ccccc2)CC1 (centres undefined) | 3.57% | 4.65% (inactive) |
| CCCC(=O)Nc1nc2ccc(NC(=O)c3c(F)c(F)c(OC)c(F)c3F)cc2s1 | -22.6% | 70% (active) |
| Cc1ccc(NC(=O)CN(C)C(=O)c2ccc(Cl)c(S(=O)(=O)NCc3ccco3)c2)cc1 | -5.08% | 12.3% (inactive) |
| COC(C[C@H](O)CC(=O)COCc1ccccc1)OC | -39.1% | 53.8% (active) |
| CCN1C(=O)/C(=C\N2CCOCC2)SC1=S | 1.56% | 1.92% (inactive) |
| Cc1ccc(Cc2c(-c3ccccc3)nc3ccc(Cl)cn23)cc1 | 0.00442% | -0.293% (inactive) |

| Structure (SMILES) | DAPI nuclei signal change (viability), lower = more cytotoxic | inhibition |
| --- | --- | --- |
| O=C(Nc1cccc(C(=O)O)c1)/C(=C\c1ccccc1)NC(=O)c1ccc(Br)o1 | -3.36% | 6.66% (inactive) |
| Cc1cccc(-n2ncc(Cl)c(Cl)c2=O)c1 | -35.3% | 75.4% (active) |
| CC(C)CCOc1ccc(C(=O)Nc2cc(S(=O)(=O)N3CCOCC3)ccc2N2CCOCC2)cc1 | -52.3% | 65.1% (inactive) |
| COc1ccc2[nH]c3c(c2c1)CCN1C(=O)C(CC(=O)NCCCN(C)C)C[C@H](C(=O)N2CCOCC2)[C@@]31CCC1CCCC1 (some centres undefined) | -19.4% | 31.2% (inactive) |
| Cc1nnc(N/N=C/c2cccs2)[nH]c1=O | 4.89% | 29.3% (inactive) |
| CCCCc1ccc(NS(=O)(=O)c2cccc(C(=O)N3CCCN(C)CC3)c2)cc1 | 4.43% | -11.5% (inactive) |
| OCc1ccc(OCCCOc2cccc3cccnc23)cc1 | 12.3% | -32.6% (inactive) |
| COc1ccc(CNC(=O)C[C@H]2C[C@H](C(=O)N3CCOCC3)[C@@]3(CCC4CCCC4)c4[nH]c5ccc(Cl)cc5c4CCN3C2=O)cc1OC | 0.251% | 63.8% (active) |
| COc1ccc2sc(-c3ccc(S(C)(=O)=O)cc3)c(-c3ccc(C(N)=O)cc3)c2c1 | -5.68% | 33.1% (inactive) |
| CC1CN(Cc2ccco2)C(=S)N(c2ccccc2)C1=O (centres undefined) | -1.49% | -14.4% (inactive) |
| CC(=O)NC(c1cccc(F)c1)c1nc(-c2cccc(F)c2)cs1 (centres undefined) | 2.1% | -15.8% (inactive) |
| CC(=O)NC(c1ccccc1)c1nc(-c2cccc(C(C)C)c2)cs1 (centres undefined) | -1.3% | 8.58% (inactive) |
| Cc1ccccc1OCC(=O)Nc1ccc2c(c1)ncn2C | 5.22% | 2.71% (inactive) |
| CC(=O)Nc1ccc2nc(NC(=O)CS(=O)(=O)c3ccc(F)cc3)sc2c1 | -3.72% | -0.551% (inactive) |
| CC(C)(C)OC(=O)C[C@@H]1C/C=C\C[C@@H](CC(=O)N(CCO)Cc2ccccc2)C(=O)N[C@H](Cc2ccccc2)COC1=O | -3.76% | 9.88% (inactive) |
| Cc1ccc(-c2nc3ccccc3[nH]2)cc1NC(=O)c1sc2ccccc2c1Cl | 17.5% | 58.3% (active) |
| O=S(=O)(Cc1cc(Sc2ccccc2)nc(-c2ccccc2)n1)c1ccccc1 | -1.14% | 12.7% (inactive) |
| Cc1ccccc1Nc1nnc(C)c(=O)[nH]1 | 1.64% | -16.3% (inactive) |
| Cc1ccc(C)c(S(=O)(=O)N(C)c2ccc(OC(=O)C3CCN(C(=O)c4ccc(F)cc4)CC3)cc2)c1 | 0.336% | -28% (inactive) |
| CCOC(=O)C1CCCN(C(=O)c2ccc(C)c(S(=O)(=O)N3CCCCC3)c2)C1 (centres undefined) | 0.656% | -11.3% (inactive) |
| Cc1c(C(=O)NNC(=O)c2ccncc2)oc2ccccc12 | -11% | 8.91% (inactive) |
| O=C(OCCN1C(=O)c2ccccc2C1=O)[C@@H]1CC(O)CN1S(=O)(=O)c1ccccc1[N+](=O)[O-] (some centres undefined) | -0.22% | -9.02% (inactive) |
| O=C1c2ccccc2C(=O)c2c1cccc2N1CCN(C/C=C/c2ccccc2)CC1 | 3.54% | 59.1% (active) |
| CC(C)C(=O)N1CCC2(CC1)Oc1ccc(F)cc1C(=O)C21CC(c2ccccc2)=NO1 (centres undefined) | -26.9% | 60% (active) |
| COc1ccc(OC)c(/C=C/C(=O)c2ccc3c(c2)OCO3)c1 | 4.46% | 9.85% (inactive) |
| CCc1nc2c(OCc3ccc(F)c(F)c3)cccn2c1N(C)C(=O)c1ccco1 | -19.3% | 7.19% (inactive) |

| Structure (SMILES) | DAPI nuclei signal change (viability), lower = more cytotoxic | inhibition |
| --- | --- | --- |
| COc1ccc(C(=O)N2CCCCC2c2cc(C(=O)Nc3ccc(F)c(Cl)c3)no2)cc1 (centres undefined) | -1.17% | 2.9% (inactive) |
| CC[C@]12c3[nH]c4ccc(OC)cc4c3CCN1C(=O)C(CC(=O)NCc1ccco1)C[C@@H]2C(=O)N1CCN(C(=O)C2CC2)CC1 (some centres undefined) | -9.73% | 7.93% (inactive) |
| CC(=O)Nc1ccc(-c2ccnc3c2CC(C(=O)NC(C)C)O3)cc1 (centres undefined) | -1.71% | -1.68% (inactive) |
| COc1cccc2sc(N(CCCN(C)C)C(=O)C(c3ccccc3)c3ccccc3)nc12 | -45.3% | 117% (active) |
| CC1O[C@@H](OC2C(O)C(C)O[C@H](OC(=O)[C@]34CCC(C)(C)C[C@H]3C3=CCC5[C@@]6(C)CC(O)C(O[C@@H]7OC(CO)C(O)[C@@H](O)[C@@H]7O)[C@@](C)(C(=O)O)C6CC[C@@]5(C)[C@]3(CO)CC4)C2O[C@H]2OC(C)[C@@H](O[C@@H]3OCC(O[C@@H]4OC(CO)C(O)[C@H](O)C4O)[C@@H](O)[C@@H]3O)[C@H](O)C2O)C(O)C(O)C1O (some centres undefined) | -3.05% | 18.4% (inactive) |
| CCN1CCN(C(=O)c2ccccc2N(C)S(=O)(=O)c2ccc(C)cc2)CC1 | -0.758% | 7.33% (inactive) |
| O=C(CSc1n[nH]c(=O)n1-c1ccccc1)Nc1ccccc1C(F)(F)F | 4.07% | 6.49% (inactive) |
| COc1ccc(NC(=O)C(=O)NCC(=O)Nc2cccc(C(F)(F)F)c2)cc1 | -2.54% | 4.19% (inactive) |
| Cc1ccsc1/C=N/Nc1ccc(Cl)nn1 | -14% | 5.97% (inactive) |
| COc1ccccc1NC1=NC2(CCCC2)N=C(N)N1 | -8.79% | 8.65% (inactive) |
| O=C(CSc1nc(Nc2ccccc2)nc(N2CCOCC2)n1)Nc1cc(Cl)ccc1O | -18.9% | 34.4% (inactive) |
| COc1ccc(NC(=O)c2cc(-c3ccc(C)cc3)on2)cc1 | 4.01% | -3.75% (inactive) |
| COc1cc(NC(=O)c2cncc(-c3ccc(C#N)cc3)c2)cc(C(=O)Nc2cccc(C(F)(F)F)c2)c1 | 0.0489% and -1.97% | -19.1% (inactive) and 61.3% (active) |
| COc1ccccc1NC1=NC(c2ccc(Cl)cc2)N=C(N)N1 (centres undefined) | -23.4% | 58.3% (active) |
| O=C(O)c1ccccc1-c1cccc2nncn12 | 3.23% | -1.16% (inactive) |
| Cc1cccc(NC(=O)c2nnn(-c3cccc(C(F)(F)F)c3)c2N)c1 | -5.82% | 3.82% (inactive) |
| CCOC(=O)Cc1ncccc1C(=O)Nc1ccc(OC(F)(F)F)cc1 | -10.3% | -0.736% (inactive) |
| CCCCN1C(=O)/C(=C/C=C2/C=Cc3ccccc3N2CC)SC1=S | 10.9% | 87.8% (active) |
| CCN1C(=O)/C(=C2/Sc3ccccc3N2CCCS(=O)(=O)O)SC1=S | 12.7% and -2.03% | -9.06% (inactive) and 5.16% (inactive) |
| COc1ccc(-c2cc(NC=O)c3ncc(-c4ccccc4)n3c2)cc1OC | -14.8% | 19.6% (inactive) |
| CC[C@]1(c2ccccc2OC)C(=O)N(C(=O)OC)N1C(=O)OC | 11% | -4.89% (inactive) |
| CCc1nc2c(OCC(=O)C(C)(C)C)cccn2c1N(C)C(=O)c1ccccc1F | -14.1% | 14.9% (inactive) |
| CCN(CC)CCC(c1cc(OC)c(OC)c(OC)c1)c1c(OC)cc(OC)c2c(-c3ccccc3)cc(=O)oc12 (centres undefined) | -19.6% | 30.8% (inactive) |
| COc1cccc(NC(=O)C2(C)CCN2Cc2ccccc2Cl)c1 (centres undefined) | 10.6% | -19.4% (inactive) |
| COc1cc(C(=O)NCC(c2ccco2)N2CCCC2)ccc1OCc1ccccc1 (centres undefined) | 9.22% | 5.54% (inactive) |
